The results in this text go back to PubChem BioAssay AID1259343 (VanderVen Lab, College of Veterinary Medicine, Cornell …, 2017).

One may read the inhibition as the drop in the measured response relative to a control, in per cent.

Structures are written as SMILES. About 2,900 (47%) of roughly 6,200 compounds were called active. The set was probably picked from earlier hits. The list shows a part of the results. Values without a mark were called inactive. Cut-off read from the data, not from the text of the source: active = inhibition above about 50%; inactive = the rest.

The assay is described as follows: Mycobacterium tuberculosis growth inhibition, primary screen (AID 1259343). The conditions noted are these: inhibition: at 10 µM, hits give high values; outcome: 10 uM.
Turning to `FC(F)Oc1ccc(NC(=S)Nc2cccnc2)cc1Cl`, the inhibition is 92.8% (active).

Consider `CCN1CC(CN(C)C(=O)Nc2nc3ccccc3s2)Oc2ccccc21` (stereo not drawn), for which the inhibition is 12.4%.

For `C=CCc1ccccc1OCCn1cnc2ccccc21`, the inhibition was 57% (active).

For `COc1cccc(OCCN2CCN(c3ncnc4c3cnn4-c3ccccc3)CC2)c1`, the inhibition is 64% (active).

Take `c1csc(-c2noc(CSc3nc4ccccc4o3)n2)c1`: the inhibition is 100% (active).

For the compound `c1ncc(-c2ccc(NCC3CCOCC3)cc2)o1`, the inhibition was 35.5%.

As to `FC(F)Oc1ccc(-c2csc(=Nc3cccnc3)n2CC2CCCO2)cc1` (stereo not drawn), the inhibition is 38.5%.

For `O=C(CC12CC3CC(CC(C3)C1)C2)N=C1N=C2C=CC=CN2Cc2ccccc21`, the inhibition is -15.7%.

As for `CC(C)C(=O)Nc1ccc(OCC(F)(F)F)c(C#N)c1`, the inhibition was -16.8%.

As to `C=CCN1C(=O)C(=O)N(CC(=O)c2cc(C)n(CCCOC)c2C)C1=O`, the inhibition is -11.2%.

On to `Cc1ccc(Oc2ccc(NC(C)C(=O)NC(C)C)cc2)cc1` (stereo not drawn), for which the inhibition is 30.7%.

`C=CCNC(=S)NN=C1C=C(C)CC(C)(C)C1`: the inhibition was 103% (active).

As to `Cc1oc(-n2cccc2)c(C#N)c1C(=O)NC1CCC(C)CC1` (stereo not drawn), the inhibition is 77.2% (active).

As to `O=S(=O)(Nc1ccc(F)c(F)c1)c1cc(Cl)ccc1Cl`, the inhibition is 95.3% (active).

`C=CCc1ccc(OC(C)C(=O)Nc2ccc(OC)cc2)c(OC)c1` (stereo not drawn): the inhibition is 30.5%.

For the compound `CS(=O)(=O)Nc1cc(Cl)ccc1Sc1ccc(F)cc1`, the inhibition was 76.2% (active).

With `N#Cc1ccc(NC(=O)Nc2ccccc2Br)c2n[nH]nc12`, the inhibition was 64.4% (active).

On to `Cc1cc(=O)[nH]c(-n2nc(-c3cccs3)cc2N)n1`, for which the inhibition was -45.8%.

On to `Oc1ccc(-c2ccc(I)cc2)cc1`, for which the inhibition was 20.3%.

As for `CC(C)c1ccc(Oc2ccc3nnnn3n2)cc1`, the inhibition is 55.6% (active).

`CN1C(=O)C(=Cc2cccc(OCc3ccccc3Cl)c2)C(=O)N(C)C1=O`: the inhibition was 14.1%.

`CC(C)c1ccc(Nc2cc3c(cn2)cc(-c2cccnc2)n3C)cc1`: the inhibition was 47.9%.

With `CSc1nnc(SCc2ccc([N+](=O)[O-])cc2)s1`, the inhibition is -12.4%.

In the case of `S=c1oc(-c2cccc(Cl)c2)nn1CN1CCC(c2nnc3ccccn23)CC1`, the inhibition is 22.7%.

With `COc1ccc(-c2cc(N)ccc2OC(F)F)cc1`, the inhibition was 34.9%.

Turning to `O=c1ccc(-c2ccc(F)cc2)nn1Cc1cccc(C(F)(F)F)c1`, the inhibition is 35.1%.

Consider `CC(C)c1ccc(/C=N\Nc2ncnc3nc[nH]c23)cc1`, for which the inhibition is 58.7% (active).

`O=C(CCl)Nc1ncc(Cc2ccccc2Cl)s1`: the inhibition is 92.7% (active).

With `Cc1cc(C)cc(-c2nn(CN3CCOCC3(C)C)c(=S)o2)c1`, the inhibition is -38.7%.

Turning to `Cc1cc(C)cc(-c2nnc(SCc3cc(C)on3)o2)c1`, the inhibition was 34.2%.

Turning to `FC(F)(F)c1ccc(N2CCN(C(=S)NC3CC3)CC2)nc1`, the inhibition was -12.1%.

In the case of `COc1ccc(-c2noc(CN3CCCC(C(=O)c4ccccc4)C3)n2)cc1` (stereo not drawn), the inhibition was 27.8%.

As for `C=CCn1c(=NC(=O)c2ccc(OC)cc2)sc2cccc(OC)c21`, the inhibition is 39.7%.

Take `Ic1cccc(-c2nnc(-c3ccccc3)o2)c1`: the inhibition is 103% (active).

Take `Cc1cccc(N/C=c2\c(C)c(C#N)c3nc4ccccc4n3c2=O)c1`: the inhibition is -34.9%.

`CCOc1ccc(Br)cc1S(=O)(=O)Oc1cccc2c1OC(C)(C)C2`: the inhibition is 23.4%.

In the case of `OC1(c2cccs2)C[N+]2=C(SCC2)N1c1ccccc1` (stereo not drawn), the inhibition was -3.48%.

`COc1ccc(Cl)cc1C(=O)Nc1cc(C)nn1-c1nc(C)c(C)c(=O)[nH]1`: the inhibition is 100% (active).

Regarding `Cc1cc(NC(=O)c2ccccc2)n(-c2nc(C)c(C)c(=O)[nH]2)n1`, the inhibition was -21.2%.

Turning to `COc1ccccc1-n1cc(-c2ccnc(N(C)Cc3cccc(C)n3)n2)cn1`, the inhibition was 29.4%.

For the compound `O=C(Nc1ccc(Oc2cccnc2)cc1)C1CCN(C/C=C/c2ccccc2)CC1`, the inhibition is 28.8%.

Turning to `N#Cc1cc(C(=O)c2cc(Cl)cc(Cl)c2O)cn(-c2nccs2)c1=O`, the inhibition was 25.4%.

In the case of `CC(C)(C)c1cc(C(c2ccncc2)N2CCOCC2)cc(C(C)(C)C)c1O` (stereo not drawn), the inhibition is 94.5% (active).

Consider `CC1(C)OC(=O)C(=C2C3C4CC5C2C2C3CC4C52)C(=O)O1` (stereo not drawn), for which the inhibition is 35.6%.

As for `Fc1ccc(Oc2ccc3c(C4CC4)noc3n2)cc1`, the inhibition is 6.82%.

Consider `NC(=O)c1csc(C(=O)NC2CC2c2cccc(Cl)c2)c1` (stereo not drawn), for which the inhibition was 27.2%.

With `CCOCCC1(C(=O)Nc2ccc(CC)cc2)CCC1`, the inhibition was 75.8% (active).

With `O=C(NC1CCCC1)c1cc(-c2cccs2)on1`, the inhibition is 93.6% (active).

For `O=S(=O)(Nc1ccc(Cl)cc1F)c1ccc(Br)cc1Cl`, the inhibition was 71% (active).

Turning to `Fc1ccc(-c2nc3c(NCc4ccccc4)nccc3[nH]2)cc1F`, the inhibition was 35.1%.

As for `CC(C)c1noc(-c2ccc(NC(=O)N3CCCC3)cc2)n1`, the inhibition is 73.4% (active).

As for `Cc1ccc(NC(=O)c2ncoc2C(C)C)cc1Br`, the inhibition was 40.1%.

With `Cc1ccc(C=NNC(=O)NC2CCCCC2)o1`, the inhibition is -14.7%.

Turning to `Clc1ccc2nc(Cl)c3nnnn3c2c1`, the inhibition is 102% (active).

As for `CCOc1ccc(OCCCOc2ccc(Cl)c(C)c2)cc1`, the inhibition is 44.9%.

Take `Fc1ccc(-c2nnn(CCCc3n[nH]c(Cc4ccccc4)n3)n2)cc1`: the inhibition was 37.6%.

In the case of `O=C(Nc1ccc2scnc2c1)C1CC(=O)N(CC2CC2)C1` (stereo not drawn), the inhibition was 34.9%.

As for `NC(=S)Cc1nc2ccccc2[nH]1`, the inhibition is 98.2% (active).

`O=C(NC1CCCCC1)c1ccc(C(F)(F)F)nc1`: the inhibition was 57.1% (active).

Take `NC(=S)NN=Cc1ccc(Cl)cc1Cl`: the inhibition was 86% (active).

With `O=C(Nc1ccc(I)cc1)Nc1ccc(Cl)c(Cl)c1`, the inhibition was -0.68%.

Regarding `OC(c1cccc(F)c1)c1ncc(-c2ccc(Oc3ccccc3)cc2)[nH]1` (stereo not drawn), the inhibition was 89.6% (active).

Consider `Cc1ccc(NC(=O)c2cnc3cc(C(=O)N(C)C)n(C)c3c2)cc1Cl`, for which the inhibition was 84.7% (active).

Regarding `COc1ccc(C(=O)c2ccccc2)c(O)c1O`, the inhibition is 68.3% (active).

Regarding `Fc1ccc(C2C=C(c3ccccc3)Nc3nc(C(F)(F)F)nn32)cc1F` (stereo not drawn), the inhibition is 3.02%.

Take `O=C(C=Cc1ccco1)NC12CC3CC(CC(C3)C1)C2`: the inhibition is 67.6% (active).

Take `CCCCSc1nnc2c(n1)OC=Nc1ccc(Br)cc1-2`: the inhibition is 82.3% (active).

On to `Cc1c(NC(=S)NC(=O)c2ccc(Br)o2)c(=O)n(-c2ccccc2)n1C`, for which the inhibition was -13.3%.

For `O=C(/C=C/C(=O)Oc1ccccc1C(=O)O)Oc1ccccc1C(=O)O`, the inhibition is 26.7%.

Take `CC1CC(C)(C)CC2(C1)NC(=O)N(c1ccccc1)N2` (stereo not drawn): the inhibition is 86.8% (active).

For the compound `O=C(O)c1cc2cc(Cl)ccc2[nH]1`, the inhibition is 56.1% (active).

As for `CCCOc1ccc(Cn2c(=O)oc3ccc(C)cc32)cc1`, the inhibition is 67.2% (active).

Consider `NC(=O)c1ccccc1OCc1csc(COc2ccc(F)cc2)n1`, for which the inhibition was 15.8%.

On to `O=C(C=Cc1ccco1)NCc1ccc(F)cc1`, for which the inhibition was 72.3% (active).

In the case of `Brc1ccc(NCc2ccsc2)cc1`, the inhibition was 47.5%.

With `CC(C)CCNC(=O)c1c(O)nc2sccn2c1=O`, the inhibition is 89.6% (active).

Consider `Oc1ccc2ccccc2c1C=NNC1=NCCC1`, for which the inhibition is 27.5%.

Regarding `Cc1[nH]c2ccccc2c1N=Nc1ccc(F)cc1`, the inhibition was 11.2%.

Turning to `CC1Cc2cc(-c3cc(C(=O)O)no3)ccc2O1` (stereo not drawn), the inhibition is 27.8%.

On to `CS(=O)(=O)CCC(=O)Nc1cccc(-n2cccc2)c1`, for which the inhibition was 81.7% (active).

On to `Cc1ncc(CNC(=O)N2CCC(C(C)C)CC2)s1`, for which the inhibition is -9.36%.

For the compound `NCc1ccc(Oc2cccc(Cl)c2Cl)cc1`, the inhibition is 62.9% (active).

Consider `CCCc1ncc(CN2CCC(C(=O)Nc3cccc(-c4cccc(F)c4)c3)CC2)cn1`, for which the inhibition result is “inactive”.

For the compound `CCOC(=O)C1(CCCc2ccccc2)CCN(C(=O)CC2=CCCCC2)CC1`, the inhibition was 16.7%.

Consider `CCOC(=O)CSc1nnc(CSc2cc(C)nc(N3CCCC3)n2)o1`, for which the inhibition was 93.2% (active).

In the case of `Cc1cccc(CN2CCCC(C(=O)Nc3ccc(-c4cscn4)cc3)C2)c1` (stereo not drawn), the inhibition was 88.8% (active).

For `COc1ccc(CC(N)c2csc(Nc3cccc(OC)n3)n2)cc1` (stereo not drawn), the inhibition is 85.1% (active).

With `COc1ccc(CCNC(=O)c2cnc(C)cn2)cc1OC`, the inhibition is 41.9%.

In the case of `COc1ccc(OCc2nc(C(=O)N3CCC3c3ccc(F)cc3)co2)cc1` (stereo not drawn), the inhibition is 28.5%.

`COc1cccc(-c2ccccc2NC(=O)C2CCN(Cc3cccc4cccnc34)CC2)c1`: the inhibition result was “inactive”.

Regarding `COC(=O)[C@H]1[C@H]2C[C@@H]3c4[nH]c5cc(OC)ccc5c4CCN3C[C@H]2C[C@@H](OC(=O)c2cc(OC)c(OC)c(OC)c2)[C@@H]1OC`, the inhibition is 45.9%.

Consider `O=S(=O)(Nc1cnc(-c2ccccc2)nc1)c1ccc(F)c(F)c1`, for which the inhibition is 58.3% (active).

As for `Cc1cc(=O)[nH]c(-n2nc(C)cc2NC(=O)c2ccccc2)n1`, the inhibition is 101% (active).

`Cc1cc(NC(=O)COc2ccc(Cl)cc2Cl)n(-c2nc(C)c(C)c(=O)[nH]2)n1`: the inhibition is -28.7%.

As to `CCCC(Nc1nc(-c2cccnc2)nc2c1cnn2C)c1cccs1` (stereo not drawn), the inhibition is 27.3%.

Regarding `CCc1ccc(NC(=O)COC(=O)c2cc(C(C)=O)n3ccccc23)cc1`, the inhibition was 65% (active).

On to `Cc1cc2cc(C(=O)N3CCCC(C(=O)Nc4ccc(-c5ccco5)cc4)C3)ccc2o1` (stereo not drawn), for which the inhibition is -11.5%.

`CC(C)CSc1n[nH]c(=S)s1`: the inhibition was 100% (active).

As for `S=c1oc(-c2sc3ccccc3c2Cl)nn1CN1CCOCC1`, the inhibition is 1.82%.

Consider `Cc1ccc(-c2cc(C(=O)N3CCCC3C3CCCC3)n[nH]2)s1` (stereo not drawn), for which the inhibition is 31.1%.

For the compound `S=c1nn[nH]n1-c1cccc(Cl)c1`, the inhibition was 10%.

Regarding `Cc1cc(=O)[nH]c(-n2nc(C)cc2NC(=O)c2snnc2C)n1`, the inhibition is 99.6% (active).

As for `CNS(=O)(=O)Cc1ccc(CNc2ccc(C(F)(F)F)cn2)cc1`, the inhibition is 50.3% (active).
